# Inconclusive results are not listed. The source made the active and inactive calls. The call rests on the fitted dose curve; in most records, active means well fitted inhibition curve with a large enough effect; inconclusive means small, poorly fitted or top-dose-only effect; inactive means flat fitted curve, though single readings scatter.
# Target: Muscarinic acetylcholine receptor M1 (Rattus norvegicus) (UniProt P08482)
# Assay: Counterscreen Concentration-Response Assay for Antagonists of the Neuropeptide S Receptor: Muscarinic Receptor Calcium Signal Transduction.
# Text: NIH Chemical Genomics Center [NCGC] NIH Molecular Libraries Probe Production centers Network [MLPCN] MLPCN Grant: X01-DA026210-01 Assay Submitter (PI): Heilig, Markus Alexander NCGC Assay Overview: Neuropeptide S receptor (NPSR), previously known as GPR154, is a recently de-orphanized G protein coupled receptor. Its endogenous ligand is the 20 amino acids peptide Neuropeptide S (NPS). […] NPS and its receptor are found in various tissues. Specifically they are highly expressed in brain areas that have been implicated in modulation of arousal, stress and anxiety. […] This change in intracellular calcium can be detected using a calcium indicator dye on a calcium imaging plate reader system (FDSS). […]
# NCGC Assay Protocol Summary: A Chinese hamster ovary (CHO) cell line stably expressing muscarinic acetylcholine M1 receptor (CHO-M1) was obtained from ATCC and maintained in F-12 Kaighn's media (Invitrogen, Carlsbad, CA, 21127) supplemented with 10 % FBS, 100 units/ml penicillin, 100 ug/ml streptomycin and 250 ug/ml geneticin at 37C, 5% CO2 in a humidified atmosphere. […] The assay was performed on a FDSS-7000 kinetic plate reader in 1536-well format. The maximums of kinetic fluorescence responses were converted into text files using the instrument's software data export utility. […] AC50 values were determined from concentration-response data modeled with the standard Hill equation. […]
compound,measurement,value
O=c1[nH]c(=O)n(CCC2=CCCCC2)c(O)c1C=NC1CCN(Cc2ccccc2)CC1,outcome,inactive
